According to PubChem BioAssay AID1159580 (chemical genetic matrix, 2015):
The whole screen tested about 5,500 compounds, of which about 2,000 (36%) were called active. Another 18% or so got no clear call; they are omitted. Cut-off read from the data, not from the text of the source: active = normalized growth mostly below about 0.91 (no sharp cut-off); inconclusive = no clear call, values can overlap the other calls; inactive = mostly above about 0.92. The list shows a part of the results.

Test: chemical genetic growth profiling, strain panel (AID 1159580);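 note: tested at 20 µM; growth read once vehicle control cultures reached saturation at 30 °C; 1 = growth at the plate median or of vehicle wells; lower values mean less growth of the strain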
Settings: S. cerevisiae deletion strains, growth OD

Measured: normalized growth

Cc1scc2c1N(C(=O)CN1CCN(C)CC1)c1ccccc1NC2=O
inactive: locus YAL013W, strain DEP1, active compounds read low 0.967 | locus YAL021C, strain ccr4, active compounds read low 0.984 | locus YAL026C, strain drs2, active compounds read low 0.972 | locus YAL030W, strain snc1, active compounds read low 0.939 | locus YAL040C, strain CLN3, active compounds read low 0.985 | locus YBL061C, strain skt5, active compounds read low 0.963 | locus YBR009C, strain hhf1, active compounds read low 0.989 | locus YBR023C, strain chs3, active compounds read low 0.947 | locus YBR171W, strain sec66, active compounds read low 0.954 | locus YBR231C, strain swc5, active compounds read low 0.972 | locus YBR279W, strain paf1, active compounds read low 0.958 | locus YCL011C, strain gbp2, active compounds read low 0.954 | locus YCL016C, strain dcc1, active compounds read low 0.975 | locus YCL061C, strain MRC1 (second series), active compounds read low 1 | locus YCL069W, strain vba3, active compounds read low 0.971 | locus YCR088W, strain abp1, active compounds read low 0.969 | locus YDL005C, strain med2, active compounds read low 0.956 | locus YDL040C, strain nat1, active compounds read low 0.967 | locus YDR001C, strain nth1, active compounds read low 0.948 | locus YDR069C, strain doa4, active compounds read low 0.922 | locus YDR137W, strain rgp1, active compounds read low 0.941 | locus YDR150W, strain NUM1, active compounds read low 0.998 | locus YDR159W, strain sac3, active compounds read low 0.94 | locus YDR195W, strain ref2 0.899 | locus YDR297W, strain sur2, active compounds read low 0.974 | locus YDR334W, strain swr1, active compounds read low 0.943 | locus YDR335W, strain msn5, active compounds read low 0.955 | locus YDR363W, strain ESC2, active compounds read low 0.984 | locus YDR392W, strain spt3, active compounds read low 1.01 | locus YEL003W, strain gim4, active compounds read low 0.976 | locus YEL037C, strain rad23, active compounds read low 0.957 | locus YEL061C, strain CIN8 (second series), active compounds read low 0.96 | locus YER002W, strain NOP16, active compounds read low 1 | locus YER015W, strain faa2, active compounds read low 0.974 | locus YER016W, strain bim1, active compounds read low 0.967 | locus YER111C, strain swi4, active compounds read low 0.965 | locus YER155C, strain BEM2 (second series), active compounds read low 0.939 | locus YFR010W, strain ubp6, active compounds read low 0.95 | locus YGL167C, strain pmr1, active compounds read low 0.943 | locus YGL173C, strain kem1, active compounds read low 0.978 | locus YGL227W, strain vid30, active compounds read low 0.947 | locus YGL240W, strain doc1, active compounds read low 0.966 | locus YGL253W, strain hxk2, active compounds read low 0.965 | locus YGR078C, strain PAC10, active compounds read low 0.996 | locus YHR013C, strain ard1, active compounds read low 0.967 | locus YHR027C, strain rpn1, active compounds read low 0.966 | locus YHR030C, strain SLT2, active compounds read low 1.08 | locus YHR079C, strain IRE1, active compounds read low 1.1 | locus YHR142W, strain chs7, active compounds read low 0.942 | locus YJL092W, strain hpr5, active compounds read low 0.965 | locus YJL095W, strain BCK1 (second series), active compounds read low 0.96 | locus YJL095W, strain BCK1, active compounds read low 1.11 | locus YJL115W, strain asf1, active compounds read low 0.952 | locus YJL129C, strain trk1, active compounds read low 0.948 | locus YJL154C, strain vps35, active compounds read low 0.961 | locus YJL164C, strain tpk1, active compounds read low 0.995 | locus YJL166W, strain qcr8, active compounds read low 0.949 | locus YJL187C, strain SWE1, active compounds read low 0.968 | locus YJR066W, strain TOR1, active compounds read low 0.962 | locus YJR075W, strain HOC1, active compounds read low 0.979 | locus YKL160W, strain elf1, active compounds read low 0.981 | locus YKR026C, strain gcn3, active compounds read low 0.96 | locus YKR091W, strain srl3, active compounds read low 0.977 | locus YLL001W, strain dnm1, active compounds read low 0.968 | locus YLL026W, active compounds read low 0.949 | locus YLL041C, strain sdh2, active compounds read low 0.968 | locus YLR027C, strain aat2, active compounds read low 0.977 | locus YLR113W, strain HOG1, active compounds read low 0.977 | locus YLR221C, strain rsa3, active compounds read low 0.995 | locus YLR258W, strain gsy2, active compounds read low 0.963 | locus YLR262C, strain YPT6 (second series), active compounds read low 0.962 | locus YLR320W, strain mms22, active compounds read low 1 | locus YLR342W, strain FKS1, active compounds read low 0.98 | locus YLR357W, strain rsc2, active compounds read low 0.948 | locus YLR370C, strain arc18, active compounds read low 0.945 | locus YLR384C, strain iki3, active compounds read low 0.962 | locus YML120C, strain ndi1, active compounds read low 0.964 | locus YMR058W, strain fet3, active compounds read low 0.952 | locus YMR125W, strain sto1, active compounds read low 0.948 | locus YMR129W, active compounds read low 0.982 | locus YMR205C, strain PFK2, active compounds read low 0.967 | locus YMR231W, strain pep5, active compounds read low 0.972 | locus YMR263W, strain SAP30, active compounds read low 0.989 | locus YMR307W, strain GAS1, active compounds read low 0.981 | locus YNL071W, strain lat1, active compounds read low 0.979 | locus YNL153C, strain GIM3, active compounds read low 1 | locus YNL175C, strain NOP13, active compounds read low 1.02 | locus YNL183C, strain NPR1, active compounds read low 0.938 | locus YNL197C, strain WHI3, active compounds read low 0.979 | locus YNL209W, strain ssb2, active compounds read low 0.973 | locus YNL224C, strain SQS1, active compounds read low 1.02 | locus YNL248C, strain rpa49, active compounds read low 0.964 | locus YNL322C, strain KRE1 (second series), active compounds read low 0.967 | locus YNL322C, strain KRE1, active compounds read low 0.972 | locus YNR049C, strain mso1, active compounds read low 0.962 | locus YOR001W, strain rrp6, active compounds read low 0.972 | locus YOR070C, strain gyp1, active compounds read low 0.984 | locus YOR080W, strain dia2, active compounds read low 0.958 | locus YOR083W, strain WHI5 (second series), active compounds read low 0.995 | locus YOR083W, strain WHI5, active compounds read low 0.982 | locus YOR106W, strain vam3, active compounds read low 0.948 | locus YOR231W, strain MKK1, active compounds read low 1.05 | locus YOR265W, strain rbl2, active compounds read low 0.965 | locus YOR270C, strain vph1, active compounds read low 0.866 | locus YOR290C, strain snf2, active compounds read low 0.974 | locus YPL051W, strain arl3, active compounds read low 0.985 | locus YPL055C, strain LGE1, active compounds read low 0.962 | locus YPL078C, strain atp4, active compounds read low 0.957 | locus YPL106C, strain sse1, active compounds read low 0.936 | locus YPL240C, strain hsp82, active compounds read low 0.979 | locus YPL241C, strain CIN2, active compounds read low 1 | locus YPL256C, strain CLN2, active compounds read low 1.1
